Compounds without any hit were thinned out: in the full panel of roughly 83,000, 20% have a hit.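 48-hour exposure, single concentration, 96-well plates; percent growth endpoint where 0 means no net growth. Active: below 10.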 Unmarked numbers belong to inactive results. Active and inactive are the calls of the source.

Test systems include DU-145 prostate; K-562 leukemia; MALME-3M melanoma; MDA-MB-231 breast; RXF 393 renal; SF-268 CNS; SF-295 CNS; SF-539 CNS; UACC-257 melanoma; M14 melanoma; HCT-15 colon; HT29 colon; SNB-75 CNS; SNB-19 CNS; U251 CNS; PC-3 prostate; SK-MEL-5 melanoma; UACC-62 melanoma; LOX IMVI melanoma; SK-MEL-28 melanoma.
Test in all cases: NCI-60 one-dose screen, 48 h (100 = growth as untreated, 0 = no growth, -100 = all killed)
Holding throughout (details): 10 µM unless noted

On to `COc1cc(Nc2ncc(F)c(Nc3ccc4c(n3)N(COP(=O)(O)O)C(=O)C(C)(C)O4)n2)cc(OC)c1OC`, for which the growth with DU-145 prostate is 30.9%; in the assay on K-562 leukemia, 32.3%; in the assay with MALME-3M melanoma, 53.1%; in the assay with MDA-MB-231 breast, 15.9%; with RXF 393 renal, -79.9% (active); in the assay on SF-268 CNS, 7.3% (active). Also, the growth with SF-295 CNS was 15.5%; with SF-539 CNS, -70.1% (active); in the assay with UACC-257 melanoma it was 66.2%; in the assay on M14 melanoma it was 39%; in the assay with HCT-15 colon, 21.4%; in the assay with HT29 colon, -0.77% (active). Moreover, the growth in the assay with SNB-75 CNS is -95.5% (active); in the assay on SNB-19 CNS, 31.4%; in the assay with U251 CNS, 29.5%; in the assay on PC-3 prostate, 33.5%; with SK-MEL-5 melanoma it was 43.8%; with UACC-62 melanoma, 18.8%. Further, the growth was -69% (active) with LOX IMVI melanoma and 45.6% in the assay on SK-MEL-28 melanoma.
For the compound `CNC(=O)c1cc(Oc2ccc3nc(NC(=O)Nc4ccc(Cl)c(C(F)(F)F)c4)sc3c2)ccn1`, the growth with DU-145 prostate is 19.2%; in the assay with K-562 leukemia, 47.2%; with MALME-3M melanoma it was -21.1% (active); in the assay with MDA-MB-231 breast, 4.76% (active); with RXF 393 renal, -19.4% (active); with SF-268 CNS, 21.9%. The growth in the assay with SF-295 CNS is -10.9% (active); with SF-539 CNS it was -2.86% (active); in the assay with UACC-257 melanoma it was 61.4%; in the assay with M14 melanoma, -10.4% (active); in the assay with HCT-15 colon, 23.5%; with HT29 colon it was 3.52% (active). The growth with SNB-75 CNS was -58.8% (active); in the assay with SNB-19 CNS, 33.5%; in the assay on U251 CNS it was -9.69% (active); with PC-3 prostate, 12.4%; with SK-MEL-5 melanoma it was 25.7%; in the assay on UACC-62 melanoma, 8.48% (active). The growth is 1.46% (active) in the assay on LOX IMVI melanoma and 34.7% in the assay on SK-MEL-28 melanoma.
As to `CS(=O)(=O)N1CCc2c(-c3cnc(N)nc3)nc(N3CCOCC3)nc21`, the growth with DU-145 prostate is 13.5%; in the assay with K-562 leukemia, 22.3%; with MALME-3M melanoma, -17.6% (active); in the assay with MDA-MB-231 breast, 30.4%; in the assay with RXF 393 renal it was -36.2% (active); with SF-268 CNS it was 14.7%. For the same compound, the growth with SF-295 CNS is -34.7% (active); in the assay on SF-539 CNS, -45.1% (active); in the assay on UACC-257 melanoma it was -18% (active); in the assay on M14 melanoma, 10.4%; in the assay on HCT-15 colon it was 9.65% (active); in the assay with HT29 colon it was 6.31% (active). The growth with SNB-75 CNS was -45.1% (active); in the assay on SNB-19 CNS it was 16.1%; in the assay with U251 CNS it was 12.4%; with PC-3 prostate it was 10.1%; in the assay on SK-MEL-5 melanoma, -3.03% (active); with UACC-62 melanoma it was -41.1% (active). Further, the growth is 1.28% (active) in the assay on LOX IMVI melanoma and -15.9% (active) with SK-MEL-28 melanoma.
As for `CCOc1cc2ncc(C#N)c(Nc3ccc(F)c(Cl)c3)c2cc1NC(=O)/C=C/CN(C)C`, the growth in the assay on DU-145 prostate was -56.6% (active); in the assay on K-562 leukemia, -16.4% (active); in the assay on MALME-3M melanoma it was -77.5% (active); in the assay with MDA-MB-231 breast, -38.8% (active); in the assay on RXF 393 renal, -83% (active); in the assay on SF-268 CNS, -19.9% (active). Also, the growth in the assay with SF-295 CNS is 9.82% (active); in the assay with SF-539 CNS, -85.9% (active); in the assay on UACC-257 melanoma it was -63% (active); with M14 melanoma, -83.1% (active); in the assay on HCT-15 colon, -31.1% (active); with HT29 colon, -35.3% (active). For the same compound, the growth with SNB-75 CNS is -98.5% (active); in the assay on SNB-19 CNS, -26.6% (active); in the assay with U251 CNS, -70.9% (active); with PC-3 prostate, -1.37% (active); with SK-MEL-5 melanoma, -94.5% (active); in the assay with UACC-62 melanoma, -46.7% (active). Further, the growth was -72.3% (active) in the assay on LOX IMVI melanoma and -75.4% (active) in the assay with SK-MEL-28 melanoma.
Turning to `CC[C@H](CO)Nc1nc(NCc2ccccc2)c2ncn(C(C)C)c2n1`, the growth in the assay with DU-145 prostate is 53.9%; with K-562 leukemia, 58.5%; with MALME-3M melanoma, 87.4%; in the assay with MDA-MB-231 breast it was 75.6%; in the assay with RXF 393 renal, -22.3% (active); in the assay with SF-268 CNS, 70.9%. Further, the growth is 59.8% with SF-295 CNS; 57.2% in the assay with SF-539 CNS; 91.6% in the assay with UACC-257 melanoma; 71.8% in the assay with M14 melanoma; 53.4% in the assay on HCT-15 colon; 54% in the assay on HT29 colon. For the same compound, the growth with SNB-75 CNS was 57.4%; with SNB-19 CNS, 67.9%; in the assay on U251 CNS, 62.5%; in the assay on PC-3 prostate it was 70.8%; with SK-MEL-5 melanoma, 66.5%; with UACC-62 melanoma, 46.8%. For the same compound, the growth in the assay on LOX IMVI melanoma is 51.1%; with SK-MEL-28 melanoma, 55.5%.
With `Cc1c(NC(=O)OC[C@@H]2COCCN2)cn2ncnc(Nc3ccc4c(cnn4Cc4cccc(F)c4)c3)c12`, the growth in the assay with DU-145 prostate is 10.1%; in the assay on K-562 leukemia it was 11.5%; in the assay with MALME-3M melanoma it was -27% (active); with MDA-MB-231 breast it was 1.06% (active); with RXF 393 renal, -62.4% (active); with SF-268 CNS, -2.37% (active). The growth in the assay with SF-295 CNS is 14.6%; with SF-539 CNS it was -52.4% (active); in the assay with UACC-257 melanoma, -31.3% (active); with M14 melanoma, -29.3% (active); in the assay with HCT-15 colon, 4.13% (active); in the assay on HT29 colon, -6.28% (active). For the same compound, the growth was -70.7% (active) in the assay on SNB-75 CNS; 6.8% (active) with SNB-19 CNS; -6.22% (active) in the assay on U251 CNS; 9.24% (active) in the assay with PC-3 prostate; -46.4% (active) in the assay on SK-MEL-5 melanoma; -14.7% (active) with UACC-62 melanoma. Also, the growth in the assay on LOX IMVI melanoma was -11% (active); in the assay on SK-MEL-28 melanoma, -10.1% (active).
As to `COc1ccc(Nc2ncccc2NC(=O)c2cn(Cc3cccc(Oc4ccccc4)c3)nn2)cc1`, the growth with DU-145 prostate was 93.4%; in the assay on K-562 leukemia it was 73.8%; in the assay on MALME-3M melanoma, 85.8%; in the assay with MDA-MB-231 breast, 87.1%; in the assay with RXF 393 renal it was 79.6%; with SF-268 CNS it was 82.3%. For the same compound, the growth was 92.8% in the assay with SF-295 CNS; 95.1% in the assay with SF-539 CNS; 93% in the assay with UACC-257 melanoma; 95.9% with M14 melanoma; 78.3% with HCT-15 colon; 101% with HT29 colon. The growth is 83.8% with SNB-75 CNS; 95.3% in the assay on SNB-19 CNS; 89.8% in the assay on U251 CNS; 69.8% in the assay with PC-3 prostate; 76.2% with SK-MEL-5 melanoma; 67% in the assay on UACC-62 melanoma. In addition, the growth was 86.6% with LOX IMVI melanoma and 102% in the assay on SK-MEL-28 melanoma.

The values are drawn from PubChem BioAssay (NCI).
